Results filed as inconclusive are left out. Active and inactive are the calls of the source. Unless noted, the call rests on the fitted dose curve; in most records, active means well fitted curve in the direction sought with a large enough effect in the repeat runs; inconclusive means weak or mixed curves; inactive means no such curve, though single readings can be large; an effect the other way counts as inactive or inconclusive.

The nature of test [1]: qHTS assay to identify small molecule agonists of the RXR signaling pathway - cell viability counter screen (AID 1159529). Further: nearly all actives have a fitted effect of over 50% in size. Further: potency means the concentration at half of the fitted maximal effect. In outline:
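Counter screen: CellTiter-Glo luminescence. Cells: RXR-alpha-UAS-bla HEK 293T. Medium: 2% charcoal-stripped FBS. Treatment: 16 h, 37 C. Reagent incubation: 30 min, RT.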

Test [2] in a line: qHTS assay to identify small molecule antagonists of the retinoid acid receptor (RAR) signaling pathway - cell viability counter screen (AID 1159551). Further: nearly all actives have a fitted effect of over 35% in size. Further: potency means the concentration at half of the fitted maximal effect. Put shortly: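 Cytotoxicity counter screen in C3RL4 cells: 6 h compound exposure with 1 uM retinol (final), viability from cellular ATP by luminescence.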
In general terms: In qHTS, concentration-response curves come from the screen itself.

A short description of test [3]: qHTS assay to identify small molecule antagonists of the retinoic acid receptor (RAR) signaling pathway (AID 1159552; further: nearly all actives have a fitted effect of over 50% in size; further: potency means the concentration at half of the fitted maximal effect). In outline: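 Antagonism of retinol-induced RARE reporter activity was measured in C3RL4 cells. Exposure to compounds and 1 uM final retinol lasted 6 hr at 37 C, with luminescence as endpoint.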
Test [4] is described as follows: qHTS assay to identify small molecule agonists of the retinoic acid receptor (RAR) signaling pathway (AID 1159553). Further: potency means the concentration at half of the fitted maximal effect. Put shortly:
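Agonist activity was scored in C3RL4 cells bearing a retinoic acid response element luciferase construct. Cells were treated with compounds for 6 hr at 37 C, and luciferase signal was measured as luminescence.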

The nature of test [5]: qHTS assay to identify small molecule antagonists of the estrogen related receptor (ERR) signaling pathway from Tox21 library - cell viability counter screen (AID 1224834). Further: nearly all actives have a fitted effect of over 30% in size. Further: potency means the concentration at half of the fitted maximal effect. In outline:
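Cytotoxicity of test substances is gauged in the same ERR cells used for the antagonist screen, after 17.5 h of compound treatment at 37 C, by CellTiter-Fluor fluorescence measured after 30 min.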

For test [6], the target named is Luciferin 4-monooxygenase (Photinus pyralis) (UniProt P08659). The test is described as follows: qHTS assay to identify small molecule inhibitors of firefly luciferase (AID 1224835). Further: nearly all actives have a fitted effect of over 25% in size. Further: potency means the concentration at half of the fitted maximal effect. In outline: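 Quantitative HTS format; KM concentrations of both substrates. Purified P. pyralis FLuc activity quantified from luminescence images.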
Test [7] is described as follows: qHTS assay to identify small molecule agonists of the constitutive androstane receptor (CAR) signaling pathway - cell viability counter screen (AID 1224836). Further: nearly all actives have a fitted effect of over 45% in size. Further: potency means the concentration at half of the fitted maximal effect. In outline: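 Double-stable HepG2 hepatoma cells (hCAR plus CYP2B6-2.2kb) are treated for 23 h at 37 C with test compounds in 15-point concentration series. PK11195 at 0.75 uM final is co-added. Cell viability is quantified by CellTiter-Fluor.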

Test [8] is described as follows: qHTS assay to identify small molecule antagonists of the constitutive androstane receptor (CAR) signaling pathway - cell viability counter screen (AID 1224837). Further: nearly all actives have a fitted effect of over 45% in size. Further: potency means the concentration at half of the fitted maximal effect. Put shortly:
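Multiplexed cytotoxicity read-out for the CAR antagonist screen: double-stable HepG2-CYP2B6-hCAR cells co-treated with 50 nM CITCO (final) and compound over 15 concentrations, incubated 23 hr, then assessed by CellTiter-Fluor fluorescence.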

In test [9] the target is Nuclear receptor subfamily 1 group I member 3 (Homo sapiens) (UniProt Q14994). Nature of the test: qHTS assay to identify small molecule antagonists of the constitutive androstane receptor (CAR) signaling pathway (AID 1224838). Further: nearly all actives have a fitted effect of over 40% in size. Further: potency means the concentration at half of the fitted maximal effect. Put shortly:
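Compounds were titrated across 15 concentrations onto HepG2 cells double-stably expressing hCAR and a CYP2B6-2.2kb reporter, together with 50 nM CITCO (final). After 24 h at 37 C, luciferase activity was measured by luminescence.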

Test [10] has the same target. The test is described as follows: qHTS assay to identify small molecule agonists of the constitutive androstane receptor (CAR) signaling pathway (AID 1224839). Further: nearly all actives have a fitted effect of over 15% in size. Further: potency means the concentration at half of the fitted maximal effect. Put shortly: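 Readout: firefly luciferase luminescence via ONE-Glo. System: HepG2 double-stable for hCAR and CYP2B6-2.2kb. Conditions: 15-point compound titration, PK11195 at 0.75 uM final, 24 h incubation.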

Test [11] can be described thus: qHTS assay to identify small molecule antagonists of the estrogen related receptor signaling pathway with the pleiotropic PPARgamma coactivator (PGC) from Tox21 10K library - cell viability counter screen (AID 1224840; active means well fitted cell-killing curve with a large enough effect in the repeat runs, not every such curve was filed as active; further: nearly all actives have a fitted effect of over 40% in size; further: potency means the concentration at half of the fitted maximal effect). Put shortly:
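Step one, plate 2,000 PGC/ERR cells per well; step two, incubate 6 h at 37 C/5% CO2; step three, pin-transfer compounds; step four, incubate 17.5 h; step five, add CellTiter-Fluor and read fluorescence after 30 min.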

Test [12] in a line: qHTS assay to identify small molecule agonists of the estrogen related receptor signaling pathway with the pleiotropic PPARgamma coactivator (PGC) from Tox21 10K library (AID 1224842). Further: nearly all actives have a fitted effect of over 15% in size. In outline: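 PGC/ERR reporter cells (NTP line) were seeded 2,000 per well, rested 6 h at 37 C/5% CO2, then pin-dosed with compounds in DMSO for 18 h at 37 C; luciferase read by One-Glo luminescence after 30 min at room temperature.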

The target in test [13] is Thyrotropin receptor (Homo sapiens) (UniProt P16473). The test is described as follows: qHTS assay to identify small molecule agonists of the thyroid stimulating hormone receptor (TSHR) signaling pathway (AID 1224843; calls by dose curve; further: nearly all actives have a fitted effect of over 45% in size; further: potency means the concentration at half of the fitted maximal effect). In outline:
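Cell line HEK293 with TSHR; density 800/well. Exposure 30 min RT. Readout HTRF cAMP (cAMP-d2/anti-cAMP-cryptate), 1 h RT before reading.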

The nature of test [14]: qHTS assay to identify small molecule antagonists of the estrogen related receptor signaling pathway with the pleiotropic PPARgamma coactivator (PGC) from Tox21 10K library (AID 1224841; call rule not given here; further: series mostly up to about 92 µM; actives are mostly falling curves and most rising ones were filed inactive; nearly all actives have a fitted effect of over 50% in size). Put shortly: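 Antagonism in this quantitative HTS is taken from loss of luciferase signal in PGC/ERR cells. Cells (2,000/well) are treated with compounds in DMSO after a 6 h settling period and read by One-Glo luminescence after 18 h.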

Test [15] in a line: qHTS assay to identify small molecule antagonists of the estrogen related receptor (ERR) signaling pathway - cell viability counter screen (AID 1224818). Further: series mostly up to about 46 µM. In outline: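 Cells carrying the ERR pathway reporter were seeded and incubated for 6 hours before compound addition. After a 17.5-hour exposure at 37 C, live-cell protease activity was measured by CellTiter-Fluor fluorescence following 30 minutes of incubation.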

The nature of test [16]: qHTS assay to identify small molecule antagonists of the estrogen related receptor signaling pathway with the pleiotropic PPARgamma coactivator (PGC) cell viability counter screen (AID 1224822; further: series mostly up to about 46 µM). Put shortly: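 Seed PGC/ERR cells (2,000/well); incubate 6 h at 37 C/5% CO2; pin-transfer compounds in DMSO; incubate 17.5 h at 37 C; add CellTiter-Fluor; after 30 min read fluorescence.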

Sequence of Luciferin 4-monooxygenase (Photinus pyralis) (P08659 whole entry, looked up): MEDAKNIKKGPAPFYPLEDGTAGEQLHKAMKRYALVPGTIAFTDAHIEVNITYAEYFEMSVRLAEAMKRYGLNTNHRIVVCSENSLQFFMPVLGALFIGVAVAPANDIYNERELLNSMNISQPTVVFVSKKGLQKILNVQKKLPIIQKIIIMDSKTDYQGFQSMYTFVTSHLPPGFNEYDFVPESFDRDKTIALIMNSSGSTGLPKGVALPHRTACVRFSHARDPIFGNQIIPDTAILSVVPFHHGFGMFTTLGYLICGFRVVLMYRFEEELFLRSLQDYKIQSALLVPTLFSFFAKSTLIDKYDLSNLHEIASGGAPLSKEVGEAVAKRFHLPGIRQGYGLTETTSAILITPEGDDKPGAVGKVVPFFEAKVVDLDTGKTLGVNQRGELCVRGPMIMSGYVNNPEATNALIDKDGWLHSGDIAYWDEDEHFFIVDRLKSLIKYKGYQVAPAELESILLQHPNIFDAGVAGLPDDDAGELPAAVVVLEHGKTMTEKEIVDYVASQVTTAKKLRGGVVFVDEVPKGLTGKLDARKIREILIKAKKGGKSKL
Sequence of Nuclear receptor subfamily 1 group I member 3 (Homo sapiens) (Q14994 whole entry, looked up): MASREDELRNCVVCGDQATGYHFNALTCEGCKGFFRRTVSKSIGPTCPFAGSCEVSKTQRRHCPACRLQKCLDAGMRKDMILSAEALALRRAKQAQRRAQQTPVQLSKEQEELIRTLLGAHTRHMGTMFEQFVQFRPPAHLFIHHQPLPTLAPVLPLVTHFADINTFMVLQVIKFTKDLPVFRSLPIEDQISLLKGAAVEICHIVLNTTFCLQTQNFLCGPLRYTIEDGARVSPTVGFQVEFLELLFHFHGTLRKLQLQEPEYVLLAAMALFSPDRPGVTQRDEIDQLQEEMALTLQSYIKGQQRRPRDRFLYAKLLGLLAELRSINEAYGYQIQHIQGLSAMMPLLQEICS
Sequence of Thyrotropin receptor (Homo sapiens) (P16473 whole entry, looked up): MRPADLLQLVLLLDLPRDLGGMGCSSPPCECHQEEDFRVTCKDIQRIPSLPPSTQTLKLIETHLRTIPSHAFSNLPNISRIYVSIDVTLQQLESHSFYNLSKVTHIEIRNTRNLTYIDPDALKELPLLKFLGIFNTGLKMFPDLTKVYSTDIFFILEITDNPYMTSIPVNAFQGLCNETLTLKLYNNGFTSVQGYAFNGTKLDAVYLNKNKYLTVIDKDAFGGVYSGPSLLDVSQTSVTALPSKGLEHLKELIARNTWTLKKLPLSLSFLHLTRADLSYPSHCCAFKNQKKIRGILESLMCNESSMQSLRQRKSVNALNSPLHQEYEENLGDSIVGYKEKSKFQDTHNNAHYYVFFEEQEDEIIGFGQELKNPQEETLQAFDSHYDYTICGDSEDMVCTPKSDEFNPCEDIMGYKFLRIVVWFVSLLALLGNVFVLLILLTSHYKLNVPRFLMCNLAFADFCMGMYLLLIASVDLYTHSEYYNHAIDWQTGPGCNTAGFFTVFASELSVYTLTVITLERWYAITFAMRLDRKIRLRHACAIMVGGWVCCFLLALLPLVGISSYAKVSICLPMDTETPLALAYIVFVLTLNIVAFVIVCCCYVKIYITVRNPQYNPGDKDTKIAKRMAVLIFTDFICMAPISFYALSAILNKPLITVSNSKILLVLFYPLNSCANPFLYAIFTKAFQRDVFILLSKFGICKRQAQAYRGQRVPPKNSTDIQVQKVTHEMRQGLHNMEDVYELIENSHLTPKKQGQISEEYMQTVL

On to `[O]=[Cr][O][Cr]=[O]`, for which the Potency entry in test [1], in test [2], in test [3], in [4], in test [5] and in test [6] was “inactive” throughout. Further, the Potency entry in test [7], in test [8], in [9], in [10] and in [11] was “inactive” in each case.
Turning to `Cc1cc2c3c(c1)C(c1ccccc1)=N[C@@H](NC(=O)c1ccncc1)C(=O)N3CC2`, the Potency entry in test [1], in test [2], in test [3], in test [4], in test [5] and in test [6] was “inactive” each time. Further, the Potency result in [7], in [8], in [9], in test [11], in [12] and in [13] was “inactive” each time.
Turning to `c1csc(-c2ccc(-c3cccs3)s2)c1`, the Potency entry in test [1], in [2], in [3], in test [5], in [7] and in test [8] was “inactive” in each case. For the same compound, the Potency entry in [9] and in test [11] was “inactive” each time. The results for the Potency in test [4], in test [6] and in test [10] were 1.72 µM (active), 2.52 µM (active) and 13.7 µM (active), respectively.
For the compound `CCC1(CC)C(=O)N=C(O)NC1=O`, the Potency entry in [1], in test [2], in test [3], in test [4], in [5] and in test [6] was “inactive” each time. The Potency result in test [7], in [8], in test [9] and in [11] was “inactive” each time.
Regarding `CCC[CH2][Sn]([CH2]CCC)([CH2]CCC)[CH2]CCC`, the Potency was 21.9 µM (active) in [1]; 43.3 µM (active) in test [2]; 9.69 µM (active) in test [3]; 27.3 µM (active) in test [5]; 15.4 µM (active) in [7]; 24.3 µM (active) in test [8]. The Potency in test [9] is 9.69 µM (active); in [11], 17.2 µM (active). The Potency result in test [4], in test [6] and in test [14] was “inactive” throughout.
As to `CC(Cl)CCl` (configuration not stated), the Potency result in [1], in [2], in test [3], in test [4], in [5] and in test [6] was “inactive” in each case. For the same compound, the Potency result in test [7], in test [8], in [9], in test [10], in test [11] and in test [13] was “inactive” in each case.
For the compound `O=[N+]([O-])c1ccccc1-c1ccccc1`, the Potency result in [1], in test [2], in [3], in [4], in test [5] and in test [6] was “inactive” throughout. The Potency result in test [7], in test [8], in test [9], in [10], in test [11] and in test [13] was “inactive” each time.
Turning to `O=[N+]([O-])c1ccc(CCl)cc1`, the Potency result in [1], in test [2], in [3], in test [4], in test [5] and in test [6] was “inactive” each time. The Potency result in test [7], in test [8], in test [9], in test [10], in test [11] and in [13] was “inactive” throughout.
As for `COc1ccc(Cc2nccc3cc(OC)c(OC)cc23)cc1OC`, the Potency result in test [1], in test [2], in test [3], in test [4], in test [15] and in test [16] was “inactive” throughout. Also, the Potency entry in test [7], in test [8], in test [9] and in test [11] was “inactive” in each case. In addition, in test [13], the Potency is 9.44 µM (active).
In the case of `Clc1cc(Cl)c(-c2cc(Cl)c(Cl)cc2Cl)cc1Cl`, the Potency entry in test [1], in [2], in test [3], in test [4], in test [5] and in test [6] was “inactive” in each case. Further, the Potency result in test [7], in test [8], in test [9] and in [11] was “inactive” in each case.

Source of the values: PubChem BioAssay (Tox21).
